The record followed here is the antibiotic and cytotoxicity screens of Wong et al. (2023).

The campaign covered roughly 39,000 compounds. About 500 (1.3%) were called active. This is one part of a sample in which actives are shown more often than they occur.

In the test the test system is S. aureus RN4220. The experiment in a line: growth inhibition call (relative growth <= 0.2). As to conditions: 50 µM.
`CC(=O)Oc1cccc(O)c1`: the growth inhibition call was “inactive”.

Consider `O=C(Nc1ccc(C(F)(F)F)cc1)Nc1cccc(Cl)c1`, for which the growth inhibition call is “inactive”. As for `C[C@H](CO)N1C[C@H](C)[C@H](CN(C)Cc2ccncc2)Oc2ccc(NC(=O)Nc3cccc4ccccc34)cc2CC1=O`, the growth inhibition call was “inactive”.

As for `COc1ccc(NC(=O)N(C)C[C@@H]2OCCCC[C@H](C)Oc3ccc(NC(=O)C4CCCCC4)cc3C(=O)N([C@H](C)CO)C[C@H]2C)cc1`, the growth inhibition call is “inactive”. `C=CCNC(=O)[C@@H]1[C@H]2C(=O)O[C@H](c3ccccc3)[C@H](c3ccccc3)N2[C@H](c2ccc(O)cc2)[C@@]12C(=O)Nc1ccc(C#CC3=CCCCC3)cc12`: the growth inhibition call is “inactive”. Regarding `COC(=O)C1=CC(CCCO)=C[C@@H](c2ccc(CN3CCCC3)cc2)N(Cc2sc3ccccc3c2Cl)C=C1C(=O)OC`, the growth inhibition call was “inactive”. To `Cc1cc(C(=O)Nc2cccc3c2O[C@@H](CN(C)C(=O)NC(C)C)[C@H](C)CN([C@@H](C)CO)C3=O)n(C)n1` belongs “inactive”. In the case of `CC1(C)SC2C(NC(=O)Cc3ccccc3)C(=O)N2C1C(=O)[O-].[K+]` (stereo not drawn), the growth inhibition call was “active”. Regarding `Nc1ncn(C[C@@H](O)CO)c2nc(Br)nc1-2`, the growth inhibition call is “inactive”.

Regarding `NC[C@H]1O[C@H](O[C@H]2[C@H](O)[C@@H](O[C@H]3O[C@H](CO)[C@@H](O)[C@H](N)[C@H]3O)[C@H](N)C[C@@H]2N)[C@H](N)[C@@H](O)[C@@H]1O`, the growth inhibition call was “inactive”. As for `Cc1noc(C)c1NC(=O)Nc1ccc2c(c1)C(=O)N([C@H](C)CO)C[C@H](C)[C@H](CN(C)C(=O)Nc1ccc(C(F)(F)F)cc1)O2`, the growth inhibition call was “active”. To `O=C(N[C@H](c1ccc(F)cc1)c1ccc2ccccc2n1)C1CCN(Cc2ccc(Oc3ccccc3)cc2)CC1` belongs “inactive”; to `O=c1[nH]c(=O)c2ccccc2[nH]1`, “inactive”; to `Cc1cccnc1[C@@H](NC(=O)C1CCN(CCOc2ccc(Cl)cc2Cl)CC1)c1ccc(F)cc1`, “active”.

Take `Cc1c(-c2c(-c3ccc(F)o3)sc3ncnc(O[C@H](Cc4ccccc4OCc4ccnn4CC(F)(F)F)C(=O)O)c23)ccc(OCCN2CCN(C)CC2)c1Cl`: the growth inhibition call is “active”. Turning to `O=C(C[C@@H]1CC[C@H]2[C@@H](COC[C@@H](O)CN2C(=O)Nc2cc(Cl)cc(Cl)c2)O1)N1CCOCC1`, the growth inhibition call was “active”. `COc1ccc2c3c([nH]c2c1)[C@@H](CO)N(C[C@]13CCN(CC1)C(=O)NC(C)C)C(=O)CN1CCOCC1`: the growth inhibition call was “inactive”. As to `Cc1cc(Cl)ccc1OCCN1CCN(C(=O)[C@H]2CC[C@@H](N)C2)CC1`, the growth inhibition call is “inactive”. Consider `COc1ccc(NC(=O)N(C)C[C@H]2Oc3ccc(NS(=O)(=O)c4c(C)noc4C)cc3CC(=O)N([C@@H](C)CO)C[C@@H]2C)cc1`, for which the growth inhibition call is “inactive”. In the case of `C[C@@H]1CN([C@@H](C)CO)C(=O)c2cc(NS(=O)(=O)c3ccc(F)cc3)ccc2O[C@H]1CN(C)C(=O)Nc1ccc(C(F)(F)F)cc1`, the growth inhibition call is “inactive”. With `Cc1cc(C(=O)Nc2cccc3c2O[C@H](CN(C)C(=O)Nc2ccc4c(c2)OCO4)[C@H](C)CN([C@H](C)CO)C3=O)n(C)n1`, the growth inhibition call is “inactive”. As to `O=C(C[C@H]1CC[C@H]2[C@@H](COC[C@H](O)CN2C(=O)Nc2ccc(Cl)c(Cl)c2)O1)NCc1ccncc1`, the growth inhibition call was “inactive”. On to `CS(=O)(=O)N1C[C@H](NC(=O)C2CC2)[C@H]2OCCC[C@H]21`, for which the growth inhibition call is “inactive”. With `Cc1coc2c1C(=O)C(=O)c1c-2ccc2c1CCCC2(C)C`, the growth inhibition call is “inactive”. As for `CC(C)[C@@H](N)c1nc2ccccc2[nH]1`, the growth inhibition call was “inactive”.

With `C[C@@H]1CN([C@@H](C)CO)C(=O)c2cc(NS(=O)(=O)c3cn(C)cn3)ccc2O[C@@H]1CN(C)S(=O)(=O)c1cccs1`, the growth inhibition call is “inactive”. As to `CC(=O)OCC1=C(C(=O)O)N2C(=O)[C@@H](NC(=O)CSc3ccncc3)[C@H]2SC1`, the growth inhibition call is “active”. For `CCC(=C/[C@H](C)C/C=C/C(C)=C/[C@@H](C)C(=O)[C@@H](C)[C@H](O)[C@@H](C)C/C(C)=C/C(=O)O)/C=C/[C@@H]1OC(=O)C=C[C@@H]1C`, the growth inhibition call was “active”.

Take `C[C@@H]1CN([C@@H](C)CO)C(=O)Cc2cc(NC(=O)c3ccncc3)ccc2O[C@H]1CN(C)S(=O)(=O)c1ccc(Cl)cc1`: the growth inhibition call is “inactive”. The entry for `CC(=O)Oc1cccc(C)c1` [meta-CRESYL ACETATE] is “inactive”; for `O=c1[nH]c(=O)n(C2CC(O)C(CO)O2)cc1F` (stereo not drawn) it is “inactive”.

For the compound `CN[C@@H]1[C@@H](O)[C@@H](O[C@@H]2[C@@H](O)[C@H](O[C@H]3OC(CN)=CC[C@H]3N)[C@@H](N)C[C@H]2N)OC[C@]1(C)O`, the growth inhibition call is “inactive”. For the compound `C[C@H](CO)N1C[C@H](C)[C@H](CN(C)S(=O)(=O)c2ccccc2)Oc2ccc(NS(C)(=O)=O)cc2CC1=O`, the growth inhibition call is “inactive”. `CC(=CC(=O)OCCCCCCCCC(=O)O)CC1OCC(CC2OC2C(C)C(C)O)C(O)C1O` (stereo not drawn): the growth inhibition call is “active”. `C[C@@H]1CCCCO[C@@H](CN(C)S(=O)(=O)c2ccc(F)cc2)[C@@H](C)CN([C@@H](C)CO)C(=O)c2cc(NC(=O)Cc3ccccc3)ccc2O1`: the growth inhibition call is “inactive”. For `C[C@H](CO)N1C[C@H](C)[C@@H](CN(C)Cc2ccncc2)Oc2c(NS(=O)(=O)c3cn(C)cn3)cccc2C1=O`, the growth inhibition call was “inactive”. For `N#C[C@@H]1N[C@@H](CO)[C@@H]1c1ccccc1`, the growth inhibition call is “inactive”. As for `COCCNC(=O)C[C@H]1CC[C@H]2[C@@H](COC[C@@H](O)CN2S(=O)(=O)c2ccccc2C)O1`, the growth inhibition call is “inactive”.
